Experimental data reported in PubChem BioAssay (NCI).
About 83,000 compounds went through this panel and 20% of them were active in at least one assay; those are over-represented in the sample as a whole.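 Activity criterion: percent growth below 10, measured after cells in 96-well plates were exposed to a single compound concentration for 48 hours.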 Unmarked numbers belong to inactive results. Activity calls are given as the source filed them.

These compounds were tested on HL-60(TB) leukemia (assay: NCI-60 one-dose screen, 48 h (100 = growth as untreated, 0 = no growth, -100 = all killed)). Conditions: 10 µM unless noted.

Structure (SMILES) | growth
O=S=Nc1ccc([N+](=O)[O-])cc1 | 102%
C/C=C(/C)n1cnc2c(Nc3ccccn3)nc(Cl)nc21 | 107%
Cn1cc(-c2nonc2-c2c[nH]c3ccccc23)c2cccnc21 | 4.76% (active)
O=C(NCN1C(=O)c2cccc3cccc(c23)C1=O)N1CCC(Cc2ccccc2)CC1 | 96.1%
CC(C)(C)CC(C)(C)Nc1c(-c2c(O)c3ccccc3oc2=O)nc2c(Cl)cc(C(F)(F)F)cn12 | 90.9%
COc1cc(OCc2cccc(-c3ccccc3)c2C)cc(OC)c1CN1CCCCC1C(=O)NCCOCCOCCN (configuration not stated) | -42.4% (active)
COc1cc2c(-c3cc4c(cc3CNCCc3ccc5c(c3)OCO5)OCO4)cccc2c(OC)c1O | 71.3%
CCN1C(=O)N(CC)C2C1NN=c1s/c(=C\c3cccc(F)c3)c(=O)n12 (configuration not stated) | -16.9% (active)
CCCCCCCCCCCCCCNCc1ccccc1 | 51.9%
COC(=O)/C=C1/SC(=Nc2ccc(F)cc2)N(CCc2c[nH]c3ccc(O)cc23)C1=O | -8.07% (active)
COc1cc(C2CC(c3cccc(Nc4ccncc4)c3)=NN2c2ccccc2)cc(OC)c1OC (configuration not stated) | -43.8% (active)
Cn1cc(-c2noc(C(=O)c3cn(C)c4ncccc34)n2)c2ccccc21 | 98.6%
COc1ccc(-c2c(-c3ccccc3)noc2N)cc1OC | 95.2%
FC(F)(F)c1ccc(-c2ncc(-c3ccc(C(F)(F)F)cc3)c(NCc3cc(C(F)(F)F)cc(C(F)(F)F)c3)n2)cc1 | 71.7%
Nc1c2c(c(O)c3c1=C(CO)C=N3)=NCCS2=O (configuration not stated) | -42.1% (active)
COC(=O)c1c[n+]([O-])ccc1OC | 106%
CCCCCC(=O)Oc1ccc(/C(=C(\C)c2ccccc2)c2ccc(OCCN3CCCCC3)cc2)cc1 | 70.2%
Cc1cc(Cl)nc(Nc2ccccc2)n1 | 78.1%
COC(=O)c1c2c(c(C)[n+]([O-])c1C)C(=O)C=C(NCc1cccc(Cl)c1)C2=O | -31.8% (active)
CC(C)(C)n1cc(-c2ccnc(NCCCNS(=O)(=O)c3ccc(Cl)cc3)c2)c(-c2cccc(O)c2)n1 | -46.1% (active)
C1C[S+]2CC[S+]1CC2 | 111%
COc1cccc(-c2nc3sccn3c2-c2ccnc(NCCNS(=O)(=O)c3ccc(F)cc3)c2)c1 | -6.21% (active)
COc1ccc(/C=C2\CCCC3=C2N=C2SC(C)=NN2C3c2ccc(OC)c(OC)c2)cc1OC (configuration not stated) | -14.5% (active)
CCCc1cc(=O)oc2c(C(=O)CC(C)C)c(O)c(CC=C(C)C)c(O)c12 | 2.72% (active)
Clc1ccc(N2N=C(c3cccc(Nc4ccncc4)c3)CC2c2ccc(Br)cc2)cc1 (configuration not stated) | 0.656% (active)
CN(C)c1ccc(-c2cc(-c3ccc(Nc4nc(Nc5ccccc5)nc(Nc5ccc(Cl)cc5)n4)cc3)nc(N)n2)cc1 | 56.3%
c1ccc(-c2c(-c3ccccc3)[n+](Cc3ccc4ccccc4c3)c(-c3cccc4ccccc34)n2Cc2ccc3ccccc3c2)cc1 | -46.8% (active)
